Source: PubChem
Hits are enriched below; roughly 3.9% of the tested compounds scored in any of these assays.
GBA activity: Glucocerebrosidase | Lysosomal acid glucosylceramidase (Homo sapiens), P04062 | purified enzyme, resorufin glucoside fluorescence (screen aimed at inhibitors), 20 min | Potency, µM | 48,000 tested, 1.1% active; in the data active = potency below about 15 µM; inconclusive = mostly about 16 µM to 33 µM;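 note: the screen sought inhibitors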
Target sequence (P04062 whole entry, looked up): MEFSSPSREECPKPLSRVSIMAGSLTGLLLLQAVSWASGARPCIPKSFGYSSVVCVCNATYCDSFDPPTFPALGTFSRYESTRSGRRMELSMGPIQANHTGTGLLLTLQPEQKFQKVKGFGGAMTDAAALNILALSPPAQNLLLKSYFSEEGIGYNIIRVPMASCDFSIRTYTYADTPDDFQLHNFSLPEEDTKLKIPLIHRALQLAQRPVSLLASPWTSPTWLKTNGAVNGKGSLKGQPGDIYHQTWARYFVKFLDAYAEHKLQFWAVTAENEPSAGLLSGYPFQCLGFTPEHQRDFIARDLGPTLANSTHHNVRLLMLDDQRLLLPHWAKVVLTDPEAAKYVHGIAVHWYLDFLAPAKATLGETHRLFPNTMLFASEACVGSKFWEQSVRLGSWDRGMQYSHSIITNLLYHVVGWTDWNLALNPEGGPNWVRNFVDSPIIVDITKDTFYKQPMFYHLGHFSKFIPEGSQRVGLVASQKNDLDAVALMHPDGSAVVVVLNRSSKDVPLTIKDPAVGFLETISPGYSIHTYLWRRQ
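Wild-type enzyme at 0.2 nM final in 50mM citric acid/KH2PO4, 10mM sodium taurocholate, 0.01% tween-20, pH 5.9, with resorufin beta-D-glucopyranoside at 30 uM final. Compounds titrated, 20 min at RT, red fluorescence read; AC50 from titration.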
Luciferase inh: qHTS Assay for Inhibitors of Firefly Luciferase | Luciferin 4-monooxygenase (Photinus pyralis), P08659 | purified firefly luciferase, luminescence, 8 min | Potency, µM (doses to about 57.1 µM), for the others: top-dose activity change, negative = inhibition, hits mostly inhibitors | 72,000 tested, 2.2% active | AID 411, 2009; note: % is set by controls: 0 for no effect and ±100 for the full control effect; nearly all actives have a fitted effect of over 40% in size
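Firefly luciferase (PKLight detection mix) with 10 uM ATP in pH 7.2 imidazole buffer (KCl, MgCl2, Tween 20, BSA). Compounds tested across a concentration series (qHTS). Luminescence read after 8 min at ambient temperature.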
ERK AVP inh: qHTS Assay for Inhibitors of the ERK Signaling Pathway using a Homogeneous Screening Assay; Potency, µM (doses to about 57.5 µM), without a hit: top-dose activity, negative = inhibition, actives largely listed as inhibitors; HEK293-V1b, vasopressin-stimulated pERK AlphaScreen; 72,000 tested, 0.99% active; note: % is set by controls: 0 for no effect and ±100 for the full control effect; nearly all actives have a fitted effect of over 55% in size
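HEK293 cells stably expressing V1b receptor, preincubated 30 min at 37 °C with compound, then stimulated 5 min with 25 nM vasopressin. Phospho-ERK by AlphaScreen SureFire after 5 h RT; normalized to DMSO and vasopressin; AC50 by Hill fit.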
PK Bst: Pyruvate Kinase | purified pyruvate kinase, luminescence ATP production; ribose 5-phosphate activator present at AC10 | Potency, µM | 51,000 tested, 1.2% active | AID 361, 2006; in the data active = potency below about 11 µM; inconclusive = mostly about 12 µM to 25 µM;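 the screen sought inhibitors and activators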;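 note: scaled between full activation by ribose 5 phosphate and full inhibition by luteolin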
Starred values were filed as active, the others as inactive; i = inactive; ? = inconclusive; . = no result given; [ ] = dose if it differs, or a comment. Unless noted, calls come from the whole dose curve; as a rule, active = well fitted curve in the direction sought with a large enough effect; inconclusive = small, poorly fitted or top-dose-only effect, or another doubt; inactive = no such curve, though single readings can be large; an effect the other way counts as inactive or inconclusive. Potency is the fitted concentration of half-maximal effect.

SMILES	GBA activity	Luciferase inh	ERK AVP inh	PK Bst
CC(=O)OCC1OC(Oc2cc(OC(C)=O)c3c(=O)cc(-c4ccc(OC(C)=O)c(OC(C)=O)c4)oc3c2)C(OC(C)=O)C(OC(C)=O)C1OC(C)=O (centres undefined)	.	.	-12%	.
CCCCC#Cc1nc(N)c2ncn([C@@H]3O[C@@H](C(=O)NCC)[C@H](O)[C@@H]3O)c2n1	.	3%	?	.
Cl/C(=C\n1cncn1)c1ccc(Cl)cc1Cl	.	5%	-1%	.
Nc1nc(CSc2nnnn2-c2ccccc2)nc(N2CCCc3ccccc32)n1	>77	3%	-27%	>57
COc1ccccc1NC(=O)c1cc2ccccc2o/c1=N\O	.	-10%	21%	>57
Cc1cccc(OCc2nc(-c3nonc3N)no2)c1C	>77	-2%	-12%	>57
CCn1c2ccccc2c2cc(NC(=O)C3CCN(S(=O)(=O)c4cccs4)CC3)ccc21	2.8*	1%	17%	>57
COc1ccccc1-c1cc(C(F)(F)F)nc(S(=O)(=O)CCCC(=O)Nc2cc(C)on2)n1	9.4*	0%	15%	>57
O=C(Nc1ccc(-c2nc3ccccc3o2)cc1)C1CCCO1 (centres undefined)	>77	5µM*	-29%	6.3*
COC(=O)[C@H]1C[C@H]2CC[C@H](O)C[C@H]2N1Cc1c(F)cccc1Cl	.	.	-16%	.
COc1ccc(C2C3=C(CCCC3=O)Nc3nc4ccccc4n32)c(OC)c1OC (centres undefined)	>77	4%	34%	>57
Cc1cc(NC(=O)CSc2ccc(-c3nc4cc(C)c(C)cc4[nH]3)cn2)no1	>77	0.32µM*	19%	i
O=C(c1ccco1)N1CCN(c2nc(C3CC3)nc3sc4c(c23)CCCC4)CC1	?	0%	7%	>57
COc1ccc2c(c1OC)C(=O)N1c3cccc(Cl)c3C(=O)OC21 (centres undefined)	>77	-3%	43%	>57
O=c1c2c(nc3cc(-c4ccc(F)cc4)[nH]n13)CCCC2	?	7.9µM*	-16%	5.3*
COc1cccc(-c2cc(C(=O)N3CCCCCC3)no2)c1	.	7.9µM*	5%	.
CN(C)CCCN1c2ccccc2C(C)(C)c2ccccc21	.	1%[11.4 µM]	6%[11.5 µM]	.
O=C(Nc1ccc(Oc2ccccc2)cc1)C1CCCO1 (centres undefined)	.	-9%	30%	.
N#Cc1nc(-c2ccc(OCc3ccccc3)cc2)oc1NCCCn1ccnc1	?	1%	-8%	4.3*
O=C(Nc1ccc(-c2cn3ccccc3n2)cc1)c1cc(Br)ccc1O	.	-2%[11.4 µM]	10%[11.5 µM]	.
O=C(Nc1nc2ccc(Cl)cc2s1)c1ccc(Br)o1	.	13µM*	-9%	.
CC(C)c1ccc(NC(=O)c2cccnc2)cc1	.	16µM*	3%	.
CN(C)CCCn1cc(C2=C(c3c[nH]c4ccccc34)C(=O)NC2=O)c2ccccc21	.	-1%	0.79µM*	.
Cc1ccc2nc3sc(C(=O)N4CCOCC4)c(N)c3cc2c1	>77	2µM*	25%	1.8*
O=C(COC(=O)c1cccs1)c1ccccc1	>77	5µM*	19%	?
SMILES	GBA activity	Luciferase inh	ERK AVP inh	PK Bst
O=C(OCN1C(=O)c2ccccc2C1=O)c1cccs1	.	1%	-14%	.
CCN(CC)c1ccc(NC(=O)c2cccc(C)c2OC)c(C)c1	>77	?	25µM*	.
C/C(N)=C(/C#N)C(=O)CSc1nnc(COc2ccccc2Cl)o1	>77	1%	-2%	>57
CC1(O)C(=O)C=C2C=C3CCCN3C=C2C1=O (centres undefined)	.	.	20%[11.5 µM]	.
CN(C)c1ccc(N/C=C/C(=O)c2ccccc2)cc1	>77	0.32µM*	?	0.42*
N[C@H](C(=O)O)c1nn[nH]n1	.	1%	1%	.
CCN(CC)c1ccc(C2C(C(=O)OCCOC(C)C)=C(C)NC3=C2C(=O)CCC3)cc1 (centres undefined)	.	0%	-11%	.
O=C(Nc1ccccn1)C1CCN(S(=O)(=O)c2cccs2)CC1	>77	0%	5%	>57
CCCc1ccc(-c2ccc(F)c(N)c2)nc1	.	2µM*	14%	.
C[C@H]1/C=C\CC(=O)OC[C@H](C)C(=O)N2CCC[C@@H]2C(=O)OC1	.	2%[11.4 µM]	-2%[11.5 µM]	.
COc1ccc2oc(-c3ccc(O)cc3)cc(=O)c2c1	.	?	40µM*	.
O=[N+]([O-])c1ccccc1Nc1ccccc1	.	.	16µM*	.
CCCCC(CC)COCC1CO1 (centres undefined)	.	.	7%	.
COc1ccc2c(c1OC)C(=O)N1c3ccccc3SC21 (centres undefined)	.	5µM*	.	i
CCN1C=CC(=C2C(=O)c3ccccc3C2=O)C=C1	.	0.32µM*	-8%	.
O=S(=O)(c1ccc(SCCO)nc1)N1CCCC1	>77	1%	-15%	>57
Oc1ccccc1-c1cc(-c2ccccc2Cl)[nH]n1	>77	13µM*	-3%	?
COC(=O)c1ccc(C(NC(=O)OCc2ccccc2)/C(=C/[C@@H](C)C(=O)N(C)Cc2ccccc2)c2cccnc2)cc1 (some centres undefined)	.	.	24%	.
Cc1ccc(N2C(=O)c3ccccc3C2O)nc1 (centres undefined)	.	6.3µM*	3%	.
Cc1ccc(OC2C(O)COC2/C=C/C#Cc2ccc(C(C)(C)C)cc2)cc1 (centres undefined)	.	.	19%[11.5 µM]	.
CC(=O)N1CCN(c2ccc(NCc3ccccc3)cc2)CC1	13*	-3%	?	>57
CCOC(=O)N1CCN(C(=O)c2ccc3c(=O)n(Cc4ccccc4)c(=S)[nH]c3c2)CC1	>77	3%	?	>57
Cc1noc(C)c1C(=O)N1CCC2(CCN(Cc3nccs3)CC2)CC1	.	1%[11.4 µM]	17%	.
CC(C)=CCC/C(C)=C/CO/N=C1/C[C@@H](O)[C@@H](O)[C@@H]2[C@@H]3C(=O)N([C@@H](C)c4ccccc4)C(=O)[C@H]3CC[C@H]12	.	0%[11.4 µM]	7%[11.5 µM]	.
Nc1nc(N2CCCCC2)nc2ccccc12	.	-13%	3%	8.5*
SMILES	GBA activity	Luciferase inh	ERK AVP inh	PK Bst
c1ccc(N2CCN(c3ncnc4c3oc3ccccc34)CC2)cc1	.	4%	32µM*	.
Nc1nonc1-c1noc(COc2ccccc2Cl)n1	>77	13µM*	-12%	.
Cc1cccc2cc(CN(Cc3nnnn3Cc3ccco3)C3CCCC3)c3nnnn3c12	9.8*	-6%	-14%	>57
CCC(C)N1CC(O)=C(c2nc3ccccc3[nH]2)C1=N (centres undefined)	.	?	-6%	.
Cn1c(=O)[nH]c(=O)c2c1nc(SCCN1CCOCC1)n2Cc1ccccc1	9*	2%	-24%	>57
Cc1ccc(-c2nnc(N3CCN(c4ccccn4)CC3)c3ccccc23)cc1	>77	-9%	5%	>57
C=CCNc1ncnc2c1[nH]c1ccc(C)cc12	?	10µM*	32µM*	?
CCOc1cc2c(C#N)c(N3CCOCC3)nc(N)c2c(N)n1	>77	-3%	16µM*	.
Cc1cccc(CNc2ncnc3ccc(-c4ccc(C(=O)N(C)C)cc4)cc23)c1	.	-3%[2.29 µM]	20µM*	.
Cn1ccnc1SCC(=O)c1cc2ccccc2o1	>77	-18%	3%	>57
CC1(C)Cc2c(sc3nc(SCC(=O)N4CCOCC4)nc(N)c23)CO1	14*	-1%	?	>57
O=C(NCc1ccccc1)c1c[nH]c2ccc(S(=O)(=O)Nc3ccc4c(c3)OCCO4)cc2c1=O	?	-3%	11%	>57
O=C(NC1CCCCC1)c1noc2c1CCCCC2	>77	20µM*	12%	.
Cc1ccc(S(=O)(=O)N2CCCC2C(=O)Nc2nc3ccccc3s2)cc1 (centres undefined)	.	-1%	-7%	.
Nc1ccc2c(c1)N1CCN=C1S2	.	-2%[25.5 µM]	.	>26
CCCN1C=CC(=C2C(=O)c3ccccc3C2=O)C=C1	.	0.16µM*	-18%	.
CN1CCN(c2ncc3nc(-c4cccs4)c(=O)n(C[C@H]4CCCO4)c3n2)CC1	.	1%[11.4 µM]	19%	.
